# High-throughput results: PubChem BioAssay, National Center for Advancing Translational Sciences (NCATS)
# Hits are enriched below; roughly 3% of the tested compounds scored in any of these assays.
# HEK293 cAMP ctrl = qHTS Assay for Agonists of the Thyroid Stimulating Hormone Receptor: Activators of Intracellular cAMP Concentrations in Parental HEK 293. parental HEK293 CNG cAMP sensor, membrane potential fluorescence. Potency, µM (titrated, usually from 57.1 µM), without a hit: top-dose activation, usual class: activators. 73,000 compounds, 2.5% hits. AID 938, 2007; further: potency means the concentration at half of the fitted maximal effect; % of control where 0% means no effect; nearly all actives have a fitted effect of over 55% in size
#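 Counterscreen for endogenous-receptor signalling: CNG-channel HEK 293 cells report cAMP rise by membrane depolarization. After 60 min dye equilibration with 100 uM RO 20-1724, compounds incubated 30 min before bottom-read fluorescence at 590 nm.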
# TSHR agonist = qHTS Assay for Agonists of the Thyroid Stimulating Hormone Receptor; HEK293-CNG-TSHR cells (CNG channel as cAMP sensor), membrane potential dye, cAMP; Potency, µM (top dose mostly 57.1 µM), for inactives: at the highest dose activation, actives largely listed as activators; 73,000 compounds, 0.48% hits; active means well fitted activation curve with a large enough effect in the main read-out, with a control signal flat, not every such curve was filed as active; inconclusive means small, poorly fitted or top-dose-only effect, or a change in a side signal; inactive means no such curve, though single readings can be large or run the other way; % of control where 0% means no effect;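 further: the control signal comes from parental cells without the receptor; potency means the concentration at half of the fitted maximal effect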
# Target sequence (P16473 whole entry, looked up): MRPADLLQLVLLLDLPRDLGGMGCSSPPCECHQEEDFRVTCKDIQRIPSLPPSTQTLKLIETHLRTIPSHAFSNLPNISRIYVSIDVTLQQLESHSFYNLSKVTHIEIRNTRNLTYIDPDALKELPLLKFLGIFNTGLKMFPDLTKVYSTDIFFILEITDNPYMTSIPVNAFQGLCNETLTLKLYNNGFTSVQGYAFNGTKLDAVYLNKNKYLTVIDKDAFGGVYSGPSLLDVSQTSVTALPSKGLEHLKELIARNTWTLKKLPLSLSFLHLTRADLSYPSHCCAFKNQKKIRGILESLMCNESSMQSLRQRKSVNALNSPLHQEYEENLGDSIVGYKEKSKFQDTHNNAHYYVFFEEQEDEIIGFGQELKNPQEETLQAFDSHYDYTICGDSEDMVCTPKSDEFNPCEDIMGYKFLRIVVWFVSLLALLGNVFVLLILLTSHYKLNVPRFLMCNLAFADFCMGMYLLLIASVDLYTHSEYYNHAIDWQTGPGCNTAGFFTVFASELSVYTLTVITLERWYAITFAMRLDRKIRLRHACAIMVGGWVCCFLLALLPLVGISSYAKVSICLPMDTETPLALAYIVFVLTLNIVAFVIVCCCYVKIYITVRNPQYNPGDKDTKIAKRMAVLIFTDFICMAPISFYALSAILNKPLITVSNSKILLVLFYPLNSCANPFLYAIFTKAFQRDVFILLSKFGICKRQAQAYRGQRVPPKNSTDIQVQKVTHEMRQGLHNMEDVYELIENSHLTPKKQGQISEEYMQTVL
#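 HEK 293 cells stably expressing TSHR and a cAMP-gated CNG channel; parental CNG-only cells as counterscreen. Cells preloaded 60 min with membrane potential dye plus 100 uM RO 20-1724, then compound 30 min; fluorescence read at 590 nm.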
# HBB splice mod = qHTS Assay for Modulators of Hemoglobin Beta Chain Splicing. HBB splicing reporter cell assay, activation; EGFP reporter with mutant IVS2-654 intron; response scale: normalised to 500 nM splice-correcting PNA. Potency, µM (titrated, usually from 46.1 µM), inactives show at the top dose activation, most hits filed as activators. 65,000 compounds, 0.06% hits; further: potency means the concentration at half of the fitted maximal effect; 0% is about no effect
#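 HeLa cells stably expressing EGFP interrupted by mutant beta-globin intron 2 (IVS2-654), 500/well in 2% FCS. Treated with compound for 2 days at 37C. Splicing correction scored as total well GFP intensity (488 nm excitation, 500-520 nm emission); 500 nM antisense PNA served as control.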
# Epigenetic mod = qHTS Assay for Epigenetic Modulators; Potency, µM (series often up to 46.1 µM), without a hit: at the highest dose GFP derepression (activation); 68,000 compounds, 0.09% hits; mouse C127i GFP locus derepression, cytometry, 30 h; further: % of control where 0% means no effect
#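 Murine C127i mammary cells carrying a silenced, stably integrated CMV-driven GFP reporter were treated with compound for 30 hours at 37 C. After PBS washes, GFP-positive cells were counted by laser-scanning microplate cytometry.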
# Ub-GFP proteasome = Ubiquitin-GFP Assay. Ubiquitin-GFP reporter cells, proteasome inhibition, GFP fluorescence; response scale: untreated = 0%, 10 µM MG-132 = 100%. Potency, µM (highest dose often 45.9 µM), for inactives: top-dose activation (GFP accumulation), usual class: activators. 67,000 tested, under 10 active. AID 526, 2006; active means well fitted activation curve with a large enough effect, not every such curve was filed as active; inconclusive means small, poorly fitted or top-dose-only effect, or another doubt; inactive means no such curve, though single readings can be large or run the other way; further: potency means the concentration at half of the fitted maximal effect
#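 U2OS cells stably expressing ubiquitin(G76V)-GFP, seeded overnight in 0.5% FBS medium, were exposed to compounds (qHTS, 46 uM to 2.9 nM) for 4 hr at 37 °C. GFP-positive cells were counted by laser cytometry (488 ex/515 em), normalized between basal and 10 uM MG-132.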
# The depositor's hits bear a star; ? = inconclusive; nt = not tested or not shown; [ ] = another dose, or the depositor's remark. Unless noted, the call rests on the fitted dose curve; in most records, active means well fitted curve in the direction sought with a large enough effect; inconclusive means small, poorly fitted or top-dose-only effect, or another doubt; inactive means no such curve, though single readings can be large; an effect the other way counts as inactive or inconclusive.
SMILES,HEK293 cAMP ctrl,TSHR agonist,HBB splice mod,Epigenetic mod,Ub-GFP proteasome
C[C@H]1[C@H](O)[C@@H](C)C=CC=CC=CC=CC=CC=CC=C[C@H](O[C@@H]2O[C@@H](C)[C@H](O)[C@@H](N)[C@@H]2O)C[C@@H]2O[C@](O)(C[C@@H](O)C[C@@H](O)[C@@H](O)CC[C@@H](O)C[C@@H](O)CC(=O)O[C@H]1C)C[C@H](O)[C@H]2C(=O)O,12%[11.4 µM],10%[11.4 µM],1%[9.22 µM],0%[9.22 µM],3%[9.17 µM]
C=CCn1c(C)cc(C(=O)CSc2nc3ccccc3o2)c1C,25µM*,?,-1%[57.5 µM],7%,-1%
CCN(CC)S(=O)(=O)c1cccc(-c2nnc(SCCOc3ccccc3C)o2)c1,16µM*,?,-3%,1%,0%
CC1=C2[C@H](/C=C(\C)C(=O)O)CC[C@@H](C)[C@H]2CC1,?,?,-1%,nt,nt
O=c1c2cnn(-c3ccccc3)c2nc(-c2ccco2)n1-c1ccccc1,20µM*,?,-1%[9.22 µM],-2%,-8%
CCCCN(CC)CCNS(=O)(=O)c1cccc2cccnc12,12%,12%,0%,nt,-7%
C[C@H](c1ccccc1)N1C(=O)[C@H]2[C@@H]3[C@H](O)[C@H](O)CC(=O)[C@H]3CC[C@H]2C1=O,3%[11.4 µM],-8%[11.4 µM],2%[9.22 µM],nt,nt
COC(=O)[C@@]1(Cc2ccc(OC)cc2)[C@H]2c3cc(C(=O)N(C)C)n(Cc4ccccn4)c3C[C@H]2CN1C(=O)c1ccccc1,?,?,2%,nt,nt
COC(=O)c1ccc(NC(=O)c2ccc(CN3CCOCC3)cc2)cc1,11%,15%,-1%,3%,3%
C/C(CCN1CCCc2nc(C)c(C)cc21)=N\OC[C@@H](O)[C@@H]1O[C@@H]2OC(C)(C)O[C@@H]2[C@H]1O,3%[11.4 µM],2%[11.4 µM],0%[9.22 µM],nt,nt
CCOC(=O)N1CCN(CC(=O)Nc2cc3c(cc2C(C)=O)OCO3)CC1,9%,-1%,-1%,nt,-2%
O=C(NCCc1ccc2c(c1)OCO2)C1CCN(S(=O)(=O)c2ccc(Cl)cc2)CC1,13µM*,?,-6%,-1%,-2%
Fc1ccccc1CSc1nnc(-c2cnccn2)n1Cc1ccco1,25µM*,?,-1%,-3%,15%
C=C1C(CCl)(CCl)C2(Cl)C(Cl)C(Cl)C1(Cl)C2(Cl)Cl (stereo not given),18%,40µM*,-1%,nt,nt
Cc1ccc(-n2ncc3c(NCCCn4ccnc4)ncnc32)c(C)c1,1.6µM*,?,0%,nt,-14%
O=C(NC1CCCCC1)C(c1cccs1)N(Cc1cccs1)C(=O)c1ccco1 (stereo not given),0.4µM*,?,nt,1%,-4%
COc1ccccc1CNc1cc(-c2ccccc2OC)ncn1,16µM*,?,-2%,2%[9.22 µM],3%
O=C1[C@H]2[C@H]3[C@H](O)[C@H](O)C/C(=N/OCc4ccccc4)[C@H]3CC[C@@H]2C(=O)N1C1CCCCC1,-2%[11.4 µM],-16%[11.4 µM],3%[9.22 µM],nt,nt
COc1cccc(CNC2CCCC2)c1,7%,5%,-1%[9.22 µM],-7%,-8%
Cc1cc(NC(=O)c2ccccc2Oc2ccccc2)no1,?,?,0%[57.5 µM],2%,-1%
Cc1ccnc(N2CCC(C(=O)Nc3cccc(C(F)(F)F)c3)CC2)n1,20µM*,?,nt,-5%,-3%
CC12C=C(/C=C/CCc3ccco3)C(C)(C1)C(CCc1ccco1)CC2=O (stereo not given),1%[11.4 µM],-5%[11.4 µM],3%[9.22 µM],nt,nt
CC(C)(C)c1cc(/C=C(\C#N)C(N)=S)cc(C(C)(C)C)c1O,3.2µM*,?,1%,2%,4%
CCN1C(=O)C2(Nc3ccccc3-c3nc4ccccc4n32)c2cc(OC)ccc21 (stereo not given),7.9µM*,?,0%[1.84 µM],-2%,4%
CCOC(=O)C[C@@H](C(=O)OCC)[C@@H]1CCCCC1=O,0%[11.4 µM],6%[11.4 µM],1%[9.22 µM],nt,nt
SMILES,HEK293 cAMP ctrl,TSHR agonist,HBB splice mod,Epigenetic mod,Ub-GFP proteasome
Cn1c(C(=O)N(Cc2ccccc2)Cc2cccs2)cc2sccc21,16µM*,?,nt,-1%,2%
COc1ccc(C/C(O)=C(\C#N)c2nc3ccccc3s2)cc1,32µM*,?,0%[57.5 µM],0%,0%
COc1ccc(-c2noc(C3CCCN(C(=O)CCc4ccccc4)C3)n2)cc1 (stereo not given),25µM*,?,-3%,0%,5%
COCCNc1ncnc2ccc(-c3cccc(OC)c3)cc12,23%,6%,-2%,2%[9.22 µM],-4%
Cc1nnc(SCC(=O)c2cc(C)n(-c3ccc4c(c3)OCO4)c2C)s1,16µM*,?,0%[57.5 µM],-1%,-1%
Cc1ccc(S(=O)(=O)N(CC(=O)O)c2cccc(Cl)c2)cc1,14%,18%,nt,nt,nt
CN(C)C(=O)c1ccc(-c2ccc3ncnc(NC4CCNCC4)c3c2)cc1,-13%,-2%,1%,0%[9.22 µM],1%
COc1ccc(-n2nnc3c(=O)n(Cc4ccccc4C)cnc32)cc1,27%,nt,2%[1.84 µM],0%,-9%
CC(CN(C)C)NC(=O)c1ccc(-n2c(=O)c(=O)[nH]c3ccccc32)cc1 (stereo not given),-13%,6%,nt,nt,nt
COC(=O)NC(CC(C)=O)c1cccs1 (stereo not given),-5%[11.4 µM],-5%[11.4 µM],1%[9.22 µM],nt,nt
O=C(NCc1ccco1)c1sc(=S)n2c1[nH]c(=O)c1ccccc12,25µM*,?,6%[0.369 µM],3%,nt
Cc1ccccc1-c1ccc2ncnc(NCc3cccs3)c2c1,4µM*,?,-1%,-3%[9.22 µM],2%
C=CCC1C=CC(Oc2ccc(OC)cc2)C(CO)O1 (stereo not given),2%[11.4 µM],-2%[11.4 µM],2%[9.22 µM],nt,nt
CN(C)c1cc(NC(=O)CN2CCOCC2)c2ccccc2n1,20µM*,?,0%,nt,-7%
O=C(O)CSc1nnc(CNc2ccc(Cl)cc2)n1Cc1ccccc1,32µM*,?,nt,-2%,-4%
CNc1ncnc2c1ncn2[C@H]1C[C@@H](OP(=O)(O)O)[C@H](COP(=O)(O)O)O1,6%,nt,0%,0%,-5%
COc1ccc(C(C(=O)NC2CCCC2)N(C(=O)c2ccco2)c2ccc3c(c2)OCO3)cc1OC (stereo not given),17%,10µM*,0%[57.5 µM],1%,0%
CCC(c1nnnn1Cc1cccs1)N1CCN(c2nc3ccccc3s2)CC1 (stereo not given),32µM*,?,0%[57.5 µM],-1%,-3%
COC(=O)[C@@]1(Cc2ccc(OC)cc2)[C@H]2c3cc(C(=O)N4CCCC4)n(CCN4CCOCC4)c3C[C@H]2CN1C(=O)c1ccccc1,20µM*,?,0%,nt,nt
O=C(NCC(=O)N(Cc1ccc(F)cc1)C(C(=O)NC1CCCC1)c1ccco1)c1ccco1 (stereo not given),16µM*,?,0%[57.5 µM],8%,-5%
COc1cccc(Cn2c(-c3nonc3N)nc3ccccc32)c1,25µM*,?,-2%,1%,-14%
CCC(Sc1nc(C)cc(=O)[nH]1)C(=O)Nc1nnc(C)s1 (stereo not given),0%,-1%,-2%,-2%,3%
